# Assay results published in ChEMBL document CHEMBL3988442, “University of Dundee, Small-Polar-MMV Screening Library” (2021).
# Biological target: T1, Methionyl-tRNA synthetase, putative (Leishmania donovani (strain BPK282A1)) (UniProt E9BF75)
# T1 sequence (whole entry): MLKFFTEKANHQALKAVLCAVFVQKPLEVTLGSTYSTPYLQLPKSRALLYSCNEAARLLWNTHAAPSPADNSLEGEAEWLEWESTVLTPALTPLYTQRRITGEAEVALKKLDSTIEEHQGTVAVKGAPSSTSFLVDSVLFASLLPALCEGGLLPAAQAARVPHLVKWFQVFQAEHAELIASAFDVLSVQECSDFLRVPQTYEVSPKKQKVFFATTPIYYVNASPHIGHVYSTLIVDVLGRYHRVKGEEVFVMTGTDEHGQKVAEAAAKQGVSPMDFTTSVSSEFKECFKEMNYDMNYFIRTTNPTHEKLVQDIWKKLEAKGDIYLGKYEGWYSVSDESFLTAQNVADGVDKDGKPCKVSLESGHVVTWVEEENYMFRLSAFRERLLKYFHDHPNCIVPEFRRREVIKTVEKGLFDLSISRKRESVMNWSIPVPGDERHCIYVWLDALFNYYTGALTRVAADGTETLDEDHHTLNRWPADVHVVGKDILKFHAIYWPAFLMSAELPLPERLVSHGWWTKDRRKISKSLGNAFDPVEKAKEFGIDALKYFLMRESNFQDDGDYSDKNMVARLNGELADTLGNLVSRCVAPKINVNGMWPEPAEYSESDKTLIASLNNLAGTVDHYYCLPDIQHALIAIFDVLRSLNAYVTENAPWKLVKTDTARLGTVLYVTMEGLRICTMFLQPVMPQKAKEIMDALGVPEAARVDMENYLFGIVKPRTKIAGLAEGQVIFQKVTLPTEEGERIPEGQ
# Experiment: Leishmania donovani Methionine tRNA synthetase (LdMetRS):v7. Dose response assay
# Format: functional
# Set-up: conc 80 nM, time 150 minutes
structure (smiles),measurement,setting,value
Cc1nc(N2CCN(c3ncccn3)CC2)c2c3c(sc2n1)CCC3,PXC50,MAX_EFFECT 14.75409836,< 4
same,PXC50,MAX_EFFECT 18.71657754,< 4
COCC(C)NC(=O)c1ccc2ccc(N3CCN(S(C)(=O)=O)CC3)n2c1 (stereo not drawn),PXC50,"BOTTOM 3.011130377, HILLSLOPE 1.725207909, MAX_EFFECT 55.66037736, TOP 58.49588417",4.74
same,PXC50,MAX_EFFECT 48.85844749,< 4
Cc1nc(N(C)CCC(=O)O)c2cc(-c3ccccc3)sc2n1,PXC50,MAX_EFFECT 10.96256684,< 4
same,PXC50,MAX_EFFECT 15.76086957,< 4
CCNC(=O)C1CCCN(c2nc(C)nc3sc4c(c23)CCC4)C1 (stereo not drawn),PXC50,MAX_EFFECT 7.25388601,< 4
same,PXC50,MAX_EFFECT 9.574468085,< 4
Cc1nc(N[C@@H](CC(C)C)C(=O)O)c2c3c(sc2n1)CCCC3,PXC50,MAX_EFFECT 23.93617021,< 4
same,PXC50,MAX_EFFECT 24.87046632,< 4
CC(C)C[C@H](N)COc1ccccc1-c1ccno1,PXC50,MAX_EFFECT 9.594882729,< 4
same,PXC50,MAX_EFFECT 10.97308489,< 4
COC(=O)c1sc2nc(C)nc(N(C)Cc3cc(C)on3)c2c1C,PXC50,MAX_EFFECT 8.556149733,< 4
same,PXC50,MAX_EFFECT 12.02185792,< 4
Cc1sc2nc(CN3CCOCC3)nc(NCCO)c2c1C,PXC50,MAX_EFFECT 7.650273224,< 4
same,PXC50,MAX_EFFECT 8.021390374,< 4
Cc1nc(N2CCC(N)C2)c2ccsc2n1 (stereo not drawn),PXC50,MAX_EFFECT 4.663212435,< 4
same,PXC50,MAX_EFFECT 6.914893617,< 4
CN(CCO)c1nc(-c2ccsc2)nc2sc3c(c12)CCCC3,PXC50,MAX_EFFECT 26.13333333,< 4
same,PXC50,MAX_EFFECT 28.04232804,< 4
CC(C)N1CCN(c2ccc3ccc(C(=O)NC4CCCC4)cn23)CC1,PXC50,"BOTTOM 0.093, HILLSLOPE 1.274308059, MAX_EFFECT 67.28971963, TOP 100.0",4.24
same,PXC50,"BOTTOM -1.582312145, HILLSLOPE 1.245531895, MAX_EFFECT 64.39909297, TOP 98.29335099",4.24
CN(C)C(=O)N1CCN(c2ccc3ncc(-c4ccc5onc(N)c5c4)n3n2)CC1,PXC50,MAX_EFFECT 21.88295165,< 4
same,PXC50,MAX_EFFECT 25.43859649,< 4
COCCNc1nc(N2CCCC2)nc2sc3c(c12)CCCC3,PXC50,MAX_EFFECT 20.83333333,< 4
same,PXC50,MAX_EFFECT 36.40350877,< 4
CNc1nc(C)nc(N2CCc3cc(C(=O)NCc4ccc(-c5nccn5C)cc4Cl)ccc32)n1,PXC50,MAX_EFFECT 28.67132867,< 4
same,PXC50,MAX_EFFECT 30.23255814,< 4
O=C1NCCCC12CCN(c1nc3c(c(C(F)(F)F)n1)CCCC3)C2 (stereo not drawn),PXC50,MAX_EFFECT 4.081632653,< 4
same,PXC50,MAX_EFFECT 6.313131313,< 4
COc1ccc(C(=O)[C@H]2C[C@@H]2CN(Cc2ccccn2)Cc2ccccn2)cc1,PXC50,MAX_EFFECT 11.1627907,< 4
same,PXC50,MAX_EFFECT 16.55011655,< 4
CCc1nc(NCCCN(C)C)c2cc(CC)sc2n1,PXC50,MAX_EFFECT 9.547738693,< 4
same,PXC50,MAX_EFFECT 12.53071253,< 4
Cc1nc(NCCCNS(C)(=O)=O)c2c3c(sc2n1)CCC3,PXC50,MAX_EFFECT 6.914893617,< 4
same,PXC50,MAX_EFFECT 9.844559585,< 4
O=C(NC1CCCC1)c1ccc2ccc(N3CCOCC3)n2c1,PXC50,"BOTTOM 3.55073469, HILLSLOPE 1.692539638, MAX_EFFECT 59.05660377, TOP 61.76844647",4.9
same,PXC50,"BOTTOM 4.599152337, HILLSLOPE 2.687600256, MAX_EFFECT 55.70776256, TOP 54.83275802",4.96
CC(C)C[C@H](N)COc1ccccc1N1CCCC1=O,PXC50,MAX_EFFECT 8.074534161,< 4
same,PXC50,MAX_EFFECT 13.85927505,< 4
CCC(CO)Nc1nc(CSc2ccccc2)nc2sc(C)c(C)c12 (stereo not drawn),PXC50,MAX_EFFECT 23.49726776,< 4
same,PXC50,MAX_EFFECT 24.06417112,< 4
Cn1cc(CN2CCC(F)(F)C3(CCN(c4ccccn4)C3)C2)cn1 (stereo not drawn),PXC50,MAX_EFFECT 6.802721088,< 4
same,PXC50,MAX_EFFECT 8.971962617,< 4
CCc1nc(NCCCO)c2cc(CC)sc2n1,PXC50,MAX_EFFECT 1.262626263,< 4
same,PXC50,MAX_EFFECT 8.163265306,< 4
CCc1nc(N2CCN(CC)CC2)c2cc(CC)sc2n1,PXC50,MAX_EFFECT 7.407407407,< 4
same,PXC50,MAX_EFFECT 9.066666667,< 4
Cc1nc(N(C)Cc2cccnc2)c2c(C)c(C)sc2n1,PXC50,MAX_EFFECT 19.78609626,< 4
same,PXC50,MAX_EFFECT 20.76502732,< 4
Cc1sc2nc(CN3CCOCC3)nc(NS(C)(=O)=O)c2c1C,PXC50,MAX_EFFECT 10.38251366,< 4
same,PXC50,MAX_EFFECT 12.29946524,< 4
Cc1nc(NCc2cccnc2)c2c3c(sc2n1)CC(C)CC3 (stereo not drawn),PXC50,MAX_EFFECT 20.10178117,< 4
same,PXC50,MAX_EFFECT 27.4559194,< 4
Cc1nc(N(C)CC(=O)NC2CC2)c2c3c(sc2n1)CCCC3,PXC50,MAX_EFFECT 4.761904762,< 4
same,PXC50,MAX_EFFECT 5.333333333,< 4
CCc1cc2c(NC(C(=O)O)C(C)C)nc(C)nc2s1 (stereo not drawn),PXC50,MAX_EFFECT 5.866666667,< 4
same,PXC50,MAX_EFFECT 8.994708995,< 4
